Activity calls are given as the source filed them. Unless noted, no rule for the calls is given here.
Assays:
[1] = resazurin metabolic signal in HepG2 cells – cell-based, resazurin fluorescence, 24 h, PK04 Diversity Set, profiling panel (AID 1172); settings: HepG2 viability, higher = more signal; also: test concentration not given here
[2] = budding yeast growth changes without added modifier – OD600, strain BY4716, 24 h, basal condition, primary screen (AID 1173); settings: S. cerevisiae BY4716 growth, OD600, 24 h; higher = more signal, called active from +8 up or from −8 down
[3] = viability profiling in MM1S myeloma cells – cell-based, resazurin fluorescence, basal, 24 h, PK04 Diversity Set, profiling panel (AID 1174); settings: higher = more signal, called active from +8 up or from −8 down;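 also: MM1S multiple myeloma cell line; test concentration not given here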
[4] = biological target: Dihydroorotate dehydrogenase (quinone), mitochondrial (Plasmodium falciparum (isolate 3D7)) (UniProt Q08210); assay: inhibition of P. falciparum DHODH – biochemical, C-terminal His tag, absorbance 600 nm, primary screen (AID 1175); settings: PfDHODH enzyme, DCIP absorbance 600 nm; higher = more signal, called active from +8 up or from −8 down;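 also: recombinant parasite enzyme with a five histidine tag at its C terminus; test concentration not given here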
Sequence of Dihydroorotate dehydrogenase (quinone), mitochondrial (Plasmodium falciparum (isolate 3D7)) (Q08210 whole entry, looked up): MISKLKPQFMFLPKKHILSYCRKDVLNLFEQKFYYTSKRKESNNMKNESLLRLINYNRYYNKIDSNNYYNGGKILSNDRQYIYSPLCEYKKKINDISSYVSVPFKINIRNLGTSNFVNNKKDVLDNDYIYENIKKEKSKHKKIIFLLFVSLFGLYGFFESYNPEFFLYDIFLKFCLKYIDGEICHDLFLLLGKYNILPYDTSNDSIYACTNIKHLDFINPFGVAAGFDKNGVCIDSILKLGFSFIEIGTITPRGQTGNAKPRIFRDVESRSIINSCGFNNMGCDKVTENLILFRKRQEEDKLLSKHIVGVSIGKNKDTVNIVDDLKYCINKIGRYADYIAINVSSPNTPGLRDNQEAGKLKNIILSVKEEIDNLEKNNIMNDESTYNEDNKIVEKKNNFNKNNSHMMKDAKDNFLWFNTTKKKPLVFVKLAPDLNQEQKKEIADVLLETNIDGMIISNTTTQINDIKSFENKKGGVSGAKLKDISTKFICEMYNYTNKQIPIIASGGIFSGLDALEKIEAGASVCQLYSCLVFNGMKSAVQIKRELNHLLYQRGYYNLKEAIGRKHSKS

[5] = inhibition of PAO1 biofilm formation – strain PAO1, LB-PBS medium, absorbance 600 nm, primary screen (AID 1176); also: test concentration not given here; settings: P. aeruginosa PAO1 growth/biofilm, A600, 12 h; higher = more signal
[6] = growth modulation of vineyard yeast isolate – strain RM11-1a, OD600, basal, 24 h, primary screen (AID 1177);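 also: cultures grown under basal conditions with no added stressor; test concentration not given here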; settings: S. cerevisiae RM11-1a growth, OD600, 24 h; higher = more signal, called active from +8 up or from −8 down
[7] = growth of efflux-deficient E. coli DRC39 – strain DRC39, OD650, 24 h, E. coli filamentation inducers, primary screen (AID 1178);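 also: growth measured as culture turbidity by optical density at 650 nm; test concentration not given here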; settings: E. coli DRC39 acrAB, higher = more signal, called active from +8 up or from −8 down
[8] = growth of efflux-deficient E. coli DRC39 – strain DRC39, OD650, 48 h, E. coli filamentation inducers, primary screen (AID 1179);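 also: screen aims at cell division blockers that make cells filament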; settings: E. coli DRC39 delta-acrAB growth, higher = more signal, called active from +8 up or from −8 down
[9] = viability profiling in RPMI8226 myeloma cells – cell-based, resazurin fluorescence, basal, 24 h, PK04 Diversity Set, profiling panel (AID 1180); settings: higher = more signal;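 also: RPMI8826 multiple myeloma cell line at 5000 cells per well; test concentration not given here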
[10] = biological target: E3 ubiquitin-protein ligase XIAP (Homo sapiens) (UniProt P98170); assay: small molecules binding XIAP protein – biophysical, small-molecule microarray, fluorescence 635 nm, primary screen (AID 1181); settings: higher = more signal;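 also: score merges 667 nm emission and signal to noise over triplicate slides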
Sequence of E3 ubiquitin-protein ligase XIAP (Homo sapiens) (P98170 whole entry, looked up): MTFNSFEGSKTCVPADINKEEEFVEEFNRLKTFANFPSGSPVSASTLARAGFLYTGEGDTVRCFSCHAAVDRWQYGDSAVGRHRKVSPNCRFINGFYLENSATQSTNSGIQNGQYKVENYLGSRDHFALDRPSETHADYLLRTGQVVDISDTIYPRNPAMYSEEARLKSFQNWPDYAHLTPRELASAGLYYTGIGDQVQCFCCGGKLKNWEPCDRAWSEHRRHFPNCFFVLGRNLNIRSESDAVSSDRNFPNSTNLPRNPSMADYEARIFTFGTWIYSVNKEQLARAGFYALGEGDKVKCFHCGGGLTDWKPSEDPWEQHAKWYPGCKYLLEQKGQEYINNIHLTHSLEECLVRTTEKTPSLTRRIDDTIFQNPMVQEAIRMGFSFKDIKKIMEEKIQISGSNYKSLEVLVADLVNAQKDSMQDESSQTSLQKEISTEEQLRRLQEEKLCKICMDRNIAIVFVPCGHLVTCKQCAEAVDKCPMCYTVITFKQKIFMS

| SMILES | z-score [1] | z-score [2] | z-score [3] | composite z-score [4] | z-score [5] | z-score [6] | z-score [7] | z-score [8] | z-score [9] | composite z-score [10] |
| --- | --- | --- | --- | --- | --- | --- | --- | --- | --- | --- |
| O=C(NN=C1C[C@@H](O)[C@@H](O)[C@@H]2[C@@H]3C(=O)N(Cc4ccc5c(c4)OCO5)C(=O)[C@@H]3CC[C@@H]12)OCc1ccccc1 | 0.0352 | -1.59 (inactive) | 0.987 (inactive) | -2.65 (inactive) | -0.683 (inactive) | -1.09 (inactive) | 0.747 (inactive) | -0.715 (inactive) | -0.32 | -0.152 |
| COC(=O)CC=C[C@@H](C)[C@@H](C=NOC[C@@H](C)[C@H](OCc1ccccc1)C(C)C)OC | -1.01 | 0.285 (inactive) | 0.405 (inactive) | 0.957 (inactive) | -0.892 (inactive) | 0.169 (inactive) | -0.213 (inactive) | -0.442 (inactive) | -0.286 | -0.118 |
| CC(C)[C@@H](OCc1ccccc1)[C@H](C)C=NO[C@@H](C)c1cn([C@H](CO)Cc2ccccc2)nn1 | -1.07 | -2.35 (inactive) | -0.883 (inactive) | -0.984 (inactive) | 0.241 (inactive) | -0.0022 (inactive) | 0.805 (inactive) | 0.633 (inactive) | -1.63 | 0.0374 |
| C[C@@H]1CC[C@H]2C(=O)N3[C@@H](CC[C@@H](C)[C@@H]3c3ccc(Br)cc3)C(=O)N2[C@H]1c1ccc(Br)cc1 | -0.346 | 0.0314 (inactive) | 0.208 (inactive) | 0.553 (inactive) | -0.27 (inactive) | 0.973 (inactive) | -0.124 (inactive) | -1.38 (inactive) | 0.102 | -0.0056 |
| CCOC(=O)[C@H](Cc1ccccc1)NC(=O)CCC1CC(OC(=O)NCc2cccc3ccccc23)CC2(CCCC(COC(=O)NCCc3ccccc3OC)O2)O1 (stereo not given in full) | 0.942 | -1.14 (inactive) | 0.179 (inactive) | -0.561 (inactive) | 0.86 (inactive) | 0.166 (inactive) | 0.122 (inactive) | 0.0971 (inactive) | 0.0498 | -0.194 |
| CC(C)[C@@H](OCc1ccccc1)[C@H](C)C=NO[C@H](C)c1cn([C@@H]2COC[C@H]2O)nn1 | -0.507 | -1.28 (inactive) | -0.648 (inactive) | -0.498 (inactive) | -0.0296 (inactive) | -0.0941 (inactive) | 0.462 (inactive) | 0.178 (inactive) | -0.64 | -0.173 |
| O=C1C=C[C@@H](O)[C@@H]2[C@@H]3C(=O)N(C4CCCCC4)C(=O)[C@@H]3CC[C@@H]12 | -0.295 | -1.28 (inactive) | -1.45 (inactive) | -0.168 (inactive) | -0.601 (inactive) | 0.246 (inactive) | -0.292 (inactive) | -0.191 (inactive) | -1.31 | -0.269 |
| CO[C@@H]1COC(=O)[C@H](CCSC)NC(=O)CC=C[C@@H](C)COC(=O)[C@@H]2CCCN2C(=O)CC=C[C@H]1C | 0.64 | -0.691 (inactive) | 0.89 (inactive) | -0.0517 (inactive) | -0.92 (inactive) | -0.572 (inactive) | -0.0629 (inactive) | -0.733 (inactive) | 0.652 | -0.0277 |
| CC(C)=CCCC(C)=CCON=C1C[C@@H](O)[C@@H](O)[C@@H]2[C@@H]3C(=O)N([C@@H](C)c4ccccc4)C(=O)[C@@H]3CC[C@@H]12 | -0.243 | 0.408 (inactive) | -0.32 (inactive) | -0.0515 (inactive) | 0.283 (inactive) | -0.471 (inactive) | -0.464 (inactive) | -0.131 (inactive) | -0.249 | -0.0476 |
| C#CCCCON=C1[C@H]2CCn3c(=O)n([C@@H](CC)c4ccccc4)c(=O)n3[C@H]2[C@H](O)[C@@H]2O[C@H]12 | -0.14 | -0.971 (inactive) | -0.813 (inactive) | 0.147 (inactive) | -0.531 (inactive) | -0.771 (inactive) | -0.529 (inactive) | -0.567 (inactive) | -0.751 | -0.181 |
| CON=C1c2cc(OC)ccc2O[C@H](c2cccc(OC)c2)[C@H]1O | 0.291 | -5.98 (inactive) | 0.322 (inactive) | -0.469 (inactive) | -0.455 (inactive) | -0.175 (inactive) | 0.489 (inactive) | 0.957 (inactive) | 0.411 | 0.418 |
| CC(=O)OC[C@H]1O[C@H](C#CCCc2ccccc2)C=C[C@@H]1OC(C)=O | -0.403 | -1.17 (inactive) | -0.841 (inactive) | -0.419 (inactive) | -0.0691 (inactive) | 0.702 (inactive) | 0.551 (inactive) | -0.406 (inactive) | -0.0728 | -0.105 |
| COC(=O)[C@@H]1CC[C@H](C)[C@@H](c2ccc(C)cc2)N1C(=O)c1ccc(C=NO[C@@H](C)c2cc(-c3c(C)cc(C)cc3C)no2)cc1 | -0.726 | 1.36 (inactive) | -0.321 (inactive) | 0.502 (inactive) | -0.925 (inactive) | 0.378 (inactive) | 0.218 (inactive) | 1.04 (inactive) | 0.0524 | -0.238 |

— PubChem BioAssay
